# Source: PubChem BioAssay (NCATS)
# Records with an inconclusive call do not appear. The source made the active and inactive calls. The call rests on the fitted dose curve; in most records, active means well fitted inhibition curve with a large enough effect; inconclusive means small, poorly fitted or top-dose-only effect; inactive means no such curve, though single readings can be large or run the other way.
# Tested on: Zika virus NS2B-NS3 protease (linked construct)
# Test: Primary screen NINDS Rhodamine qHTS for Zika virus inhibitors (AID 1347160); further: nearly all actives have a fitted effect of over 55% in size
# Settings: purified NS2B-NS3 protease, Rhodamine110 substrate fluorescence; series mostly up to 57.1 µM; activity change, negative = inhibition: at the top concentration
# Method in brief: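 Enzyme (25 nM, linked NS2B-NS3) was preincubated 15 min with compound in 10 mM Tris-HCl pH 8.0, 0.01% Tween 20. Rhodamine110 substrate (1.5 microM) was then added and fluorescence read at start and after 15 min.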
# On the % scale 0 is the no-effect control and ±100 the full control effect; potency means the concentration at half of the fitted maximal effect.
SMILES,"activity change, negative = inhibition",outcome,Potency
O=C1NC(Cc2ccccc2)C(=O)N2CCCC12 (stereo unspecified),-12.9% (inactive),–,–
CC(C)=C/C=C\[C@H](C)[C@H]1CC[C@]2(C)C[C@@H]3C(C)=CC(=O)C3/C(CO)=C\C[C@@H]12 (stereo partly specified),-14% [at 33.1 µM] (inactive),–,–
CCOCc1cc(OC)c(-c2ccc(C[C@H](NC(=O)c3c(F)cccc3F)C(=O)O)cc2)c(OC)c1,11% (inactive),–,–
O=C1NC(=O)C(c2cn(-c3ccccc3)nc2-c2ccc(F)cc2)N1 (stereo unspecified),35% (inactive),–,–
C[C@@H]1O[C@@H](O[C@H]2[C@H](O)[C@@H](O)[C@H](O[C@H]3[C@H](O[C@H]4CC[C@@]5(C)C(=CC[C@@H]6C5CC[C@]5(C)[C@@H]7[C@H](C[C@@H]65)O[C@]5(CC[C@@](C)(CO[C@@H]6O[C@H](CO)[C@@H](O)[C@H](O)[C@H]6O)O5)[C@H]7C)C4)O[C@H](CO)[C@@H](O)[C@@H]3O)O[C@@H]2CO)[C@H](O)[C@H](O)[C@H]1O (stereo partly specified),–,inactive [at 15.1 µM],–
Cc1noc(=O)c2ccc(NC(=O)C(O)(CC(C)(C)c3cccc4c3OCC4)C(F)(F)F)cc12 (stereo unspecified),7.46% (inactive),–,–
O=C(/C=C\c1ccc(O)cc1)N[C@@H](Cc1ccc(O)cc1)C(=O)O,–,–,12.6 µM (active)
C[C@@H]1O[C@@H](O[C@H]2[C@H](O[C@H]3[C@H](O[C@H]4CC[C@@]5(C)C(CC[C@]6(C)C5CC=C5[C@@H]7CC(C)(C)C[C@@H](O)[C@]7(C)CC[C@]56C)[C@@]4(C)CO)O[C@H](C(=O)O)[C@@H](O)[C@@H]3O)OC[C@H](O)[C@@H]2O)[C@H](O)[C@H](O)[C@H]1O (stereo partly specified),-1.95% [at 15.1 µM] (inactive),–,–
C=C(C(=O)O)C1CC2=C(C)CCCC2(C)C[C@@H]1O (stereo partly specified),-13.5% (inactive),–,–
C/C(=C/CO)CC[C@@H]1[C@@](C)(O)CCC2C(C)(C)CCC[C@]21C (stereo partly specified),-14.7% [at 33.1 µM] (inactive),–,–
Cc1cc(C(N)=O)ccc1-n1c(CCC(=O)O)ccc1-c1ccc(-n2ccnc2)cc1,-18.2% (inactive),–,–
CN(C)C/C=C/C(=O)Nc1cccc(C(=O)Nc2cccc(Nc3ncc(Cl)c(-c4c[nH]c5ccccc45)n3)c2)c1,35.4% (inactive),–,–
COC(=O)CC(O)C1OC(c2ccccc2)C(O)C1O (stereo unspecified),-11% (inactive),–,–
Clc1cc2c(NC3CCCC3)nnc(-c3ccncc3)c2cc1Cl,-40.4% [at 15.1 µM] (inactive),–,–
CC(=O)NC[C@H]1CN(c2ccc(N3CCN(C(=O)CO)CC3)c(F)c2)C(=O)O1,-1.6% (inactive),–,–
N#C[C@@H]1C[C@H](F)CN1C(=O)CNC1[C@H]2CN(C(=O)c3ccc(F)cc3)C[C@@H]12 (stereo partly specified),5.11% (inactive),–,–
CC(C)(O)/C=C/CC(C)(O)C1C(O)CC2(C)C3CCC4C(C)(C)C(=O)CCC4(C)C3CCC12C (stereo unspecified),-18.4% [at 33.1 µM] (inactive),–,–
CC1=C2C3OC(=O)C(C)C3(O)CCC2(C)CCC1O (stereo unspecified),-44.3% (inactive),–,–
C/C=C/c1ccc(O[C@@H]2O[C@H](CO)[C@@H](O)[C@H](O)[C@H]2O)c(OC)c1,-12.2% [at 33.1 µM] (inactive),–,–
COc1ccc2c(OC)c3ccoc3nc2c1OC,-13.2% (inactive),–,–
C=C(C)C1Cc2cc(C(=O)OC3OC(CO)C(O)C(O)C3O)ccc2O1 (stereo unspecified),-16.7% [at 33.1 µM] (inactive),–,–
C=CC1(C)C=C2C(=O)OC(=O)C3=C(CCCC3(C)C)C2(O)CC1 (stereo unspecified),–,inactive [at 33.1 µM],–
COc1ccccc1Oc1ccc(N(Cc2cccnc2)S(=O)(=O)CC(F)(F)F)cc1,22.3% (inactive),–,–
C/C=C/c1ccc2c(c1)[C@@H](C)[C@H](c1ccc(O)cc1)O2,2.87% (inactive),–,–
CC(C)CCC[C@@H](C)[C@H]1CC[C@H]2[C@@H]3CC(=O)[C@H]4C[C@@H](O)CC[C@]4(C)[C@H]3CC[C@]12C,-21.1% (inactive),–,–
N[C@@]1(C(=O)O)CC[C@H]2[C@H](C(=O)O)[C@H]21,–,inactive,–
